From PubChem BioAssay (NCATS)
Results filed as inconclusive are left out. Entries that show only a call come without a potency. More than one record can exist for a structure, and the calls need not agree. Activity calls are given as the source filed them. Calls come from the whole dose curve; as a rule, active = well fitted curve in the direction sought with a large enough effect; inconclusive = small, poorly fitted or top-dose-only effect, or another doubt; inactive = no such curve, though single readings can be large; an effect the other way counts as inactive or inconclusive.
Potency is the fitted concentration of half-maximal effect.

What follows are compounds tested on WaGa (assay: qHTS assay to identify novel small-molecules to repurpose for Merkel cell carcinoma treatment (AID 1296009; note: nearly all actives have a fitted effect of over 60% in size)). Details: MCC and control cell lines, CellTiter-Glo viability, 72 h; series mostly up to 46 µM.
How it was run: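 Cells were treated for 72 hr at 37 degree celsius with compounds in 8- or 11-point dose response. Viability was read by CellTiter-Glo luminescence, normalized to no-cell (cytotoxicity) and DMSO controls.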
`CCCCCCC[N+](CC)(CC)CCCCc1ccc(Cl)cc1` was tested, and the Potency was 0.668 µM (active). For `C[n+]1c2cc(N)ccc2cc2ccc(N)cc21` (tested in a mixture with another compound), the Potency was 1.5 µM (active). With `COc1ccc(OC)c(C(O)CNC(=O)CN)c1` (configuration not stated) the Potency was “inactive”. With `Cc1c(C(C)C)c(=O)n(-c2ccccc2)n1C` the Potency was “inactive”. `N[C@H](Cc1c[nH]c2ccccc12)C(=O)O` was tested, and the Potency was “inactive”. `O=C(Nc1ccc(Oc2ccc(Cl)cc2)c(Cl)c1)c1cc(I)cc(I)c1O` was tested, and the Potency was “inactive”. With `CCOc1ccc2nc3cc(N)ccc3c(N)c2c1` the Potency was 2.11 µM (active). With `CCC(C(=O)OCCN(CC)CC)c1ccccc1` (configuration not stated) the Potency was “inactive”. `CCCN1CCCC[C@H]1C(=O)Nc1c(C)cccc1C` was tested, and the Potency was “inactive”. `COc1cc(-c2ccc(=O)[nH]n2)ccc1OC(F)F` was tested, and the Potency was “inactive”. In the case of `Oc1ccc(O)cc1`, the Potency was 1.88 µM (active). For `OC[C@H]1O[C@@H](n2cnc3c(=S)nc[nH]c32)[C@H](O)[C@@H]1O`, the Potency was 0.237 µM (active). In the case of `O=c1c(-c2ccccc2)c1-c1ccccc1`, the Potency was 18.8 µM (active). For `CC(C)(C)CC(C)(C)c1ccc(OCCOCC[N+](C)(C)Cc2ccccc2)cc1`, the Potency was 1.5 µM (active). In the case of `CO/N=C1\CN(c2nc3c(cc2F)c(=O)c(C(=O)O)cn3C2CC2)CC1CN` (configuration not stated), the Potency was “inactive”. For `CCCCCCCCCCCCCCCC[N+](C)(C)CC`, the Potency was 0.119 µM (active). In the case of `CC(=O)Oc1ccc(C(c2ccc(OC(C)=O)cc2)c2ccccn2)cc1`, the Potency was “inactive”. `CCCCCCCCCCCCCCCC[N+](C)(C)CCN(Cc1ccc(OC)cc1)c1ncccn1` was tested, and the Potency was 16.8 µM (active). `Oc1c(I)cc(Cl)c2cccnc12` was tested, and the Potency was 23.7 µM (active). `CC1=C(C(=O)O)N2C(=O)[C@@H](NC(=O)[C@H](N)c3ccc(O)cc3)[C@H]2SC1` was tested, and the Potency was “inactive”. For `Nc1ccc(C(=O)Nc2ccccc2N)cc1`, the Potency was 2.66 µM (active). For `Cc1ccccc1C(=O)Nc1ccc(C(=O)N2CCCC(N(C)C)c3ccccc32)cc1` (configuration not stated), the Potency was “inactive”. `CCCCC(CC)CN=C(N)NC(N)=NCCCCCCN=C(N)NC(N)=NCC(CC)CCCC` (configuration not stated) was tested, and the Potency was 2.66 µM (active). For `CN(C/C=C/c1ccccc1)Cc1cccc2ccccc12`, the Potency was “inactive”. `C=C(CC)C(=O)c1ccc(OCC(=O)O)c(Cl)c1Cl` was tested, and the Potency was 13.3 µM (active). For `O=C1OC(c2ccc(O)cc2)(c2ccc(O)cc2)c2ccccc21`, the Potency was “inactive”. For `COc1cc(C=C2CCC/C(=C\c3ccc(O)c(OC)c3)C2=O)ccc1O`, the Potency was 5.31 µM (active). With `NC(=NCCCCCCN=C(N)/N=C(\N)Nc1ccc(Cl)cc1)/N=C(\N)Nc1ccc(Cl)cc1` the Potency was 8.41 µM (active). `COc1cccc2c1C(=O)c1c(O)c3c(c(O)c1C2=O)C[C@@](O)(C(C)=O)C[C@@H]3O[C@H]1C[C@H](N)[C@H](O)[C@H](C)O1` was tested, and the Potency was 0.0237 µM (active).

These compounds were tested on C33A (assay: Primary qHTS to identify gynecologic anti-cancer compounds using libraries of approved drugs and bioactive compounds (AID 1345084; note: nearly all actives have a fitted effect of over 55% in size)). Details: Gynecologic cancer cell panel viability, ATPlite luminescence, 48 h; series mostly up to 57.5 µM.
How it was run: (§1)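 Cells, 1,000 per well, were allowed to settle for 16 h at 37 C before compound addition. Five concentrations were tested for 48 h, and viability was read by ATPlite luminescence after 15 min at room temperature.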
`Cc1cc(N)c2cc(NC(=O)Nc3ccc4nc(C)cc(N)c4c3)ccc2n1` was tested, and the Potency was “inactive”. With `COc1ccc(OC)c(C(O)CNC(=O)CN)c1` (configuration not stated) the Potency was “inactive”. In the case of `Cc1c(C(C)C)c(=O)n(-c2ccccc2)n1C`, the Potency was “inactive”. `N[C@H](Cc1c[nH]c2ccccc12)C(=O)O` was tested, and the Potency was “inactive”. With `O=C(Nc1ccc(Oc2ccc(Cl)cc2)c(Cl)c1)c1cc(I)cc(I)c1O` the Potency was “inactive”. With `CN(C)C(=S)SC(=S)N(C)C` the Potency was 15.8 µM (active). For `CCC(C(=O)OCCN(CC)CC)c1ccccc1` (configuration not stated), the Potency was “inactive”. For `CCCN1CCCC[C@H]1C(=O)Nc1c(C)cccc1C`, the Potency was “inactive”. In the case of `COc1cc(-c2ccc(=O)[nH]n2)ccc1OC(F)F`, the Potency was “inactive”. In the case of `Oc1ccc(O)cc1`, the Potency was “inactive”. With `OC[C@H]1O[C@@H](n2cnc3c(=S)nc[nH]c32)[C@H](O)[C@@H]1O` the Potency was 7.94 µM (active). For `C/C=C(/C(=C/C)c1ccc(O)cc1)c1ccc(O)cc1`, the Potency was “inactive”. For `CCCSS/C(CCO)=C(\C)N(C=O)Cc1cnc(C)nc1N`, the Potency was “inactive”. `CC(=O)Oc1ccc(C(c2ccc(OC(C)=O)cc2)c2ccccn2)cc1` was tested, and the Potency was “inactive”. `Cc1ccc(O)c2ncccc12` was tested, and the Potency was “inactive”. With `Cc1c(C)n(CCN(C)C)c2ccc(C(=O)OCCN(C)C)cc12` the Potency was “inactive”. In the case of `CC1=C(C(=O)O)N2C(=O)[C@@H](NC(=O)[C@H](N)c3ccc(O)cc3)[C@H]2SC1`, the Potency was “inactive”. With `Nc1ccc(C(=O)Nc2ccccc2N)cc1` the Potency was “inactive”. `Cc1ccccc1C(=O)Nc1ccc(C(=O)N2CCCC(N(C)C)c3ccccc32)cc1` (configuration not stated) was tested, and the Potency was “inactive”. With `CN(C/C=C/c1ccccc1)Cc1cccc2ccccc12` the Potency was “inactive”. For `C=C(CC)C(=O)c1ccc(OCC(=O)O)c(Cl)c1Cl`, the Potency was “inactive”. For `O=C1OC(c2ccc(O)cc2)(c2ccc(O)cc2)c2ccccc21`, the Potency was “inactive”. In the case of `COc1cccc2c1C(=O)c1c(O)c3c(c(O)c1C2=O)C[C@@](O)(C(C)=O)C[C@@H]3O[C@H]1C[C@H](N)[C@H](O)[C@H](C)O1`, the Potency was 0.631 µM (active).

These compounds were tested on CAOV3 in the same assay as above. Details: Gynecologic cancer cell panel viability, ATPlite luminescence, 48 h; series mostly up to 57.5 µM.
How it was run: as §1
With `Cc1cc(N)c2cc(NC(=O)Nc3ccc4nc(C)cc(N)c4c3)ccc2n1` the Potency was “inactive”. For `N[C@H](Cc1c[nH]c2ccccc12)C(=O)O`, the Potency was “inactive”. For `COc1cc(-c2ccc(=O)[nH]n2)ccc1OC(F)F`, the Potency was “inactive”. With `Oc1ccc(O)cc1` the Potency was “inactive”. `OC[C@H]1O[C@@H](n2cnc3c(=S)nc[nH]c32)[C@H](O)[C@@H]1O` was tested, and the Potency was “inactive”. In the case of `CC(C)(C)CC(C)(C)c1ccc(OCCOCC[N+](C)(C)Cc2ccccc2)cc1`, the Potency was 25.1 µM (active) and inactive. In the case of `C/C=C(/C(=C/C)c1ccc(O)cc1)c1ccc(O)cc1`, the Potency was “inactive”. `CCCSS/C(CCO)=C(\C)N(C=O)Cc1cnc(C)nc1N` was tested, and the Potency was “inactive”. With `CC(=O)Oc1ccc(C(c2ccc(OC(C)=O)cc2)c2ccccn2)cc1` the Potency was “inactive”. For `Cc1ccc(O)c2ncccc12`, the Potency was “inactive”. With `Cc1c(C)n(CCN(C)C)c2ccc(C(=O)OCCN(C)C)cc12` the Potency was “inactive”. With `Oc1c(I)cc(Cl)c2cccnc12` the Potency was “inactive”. For `Nc1ccc(C(=O)Nc2ccccc2N)cc1`, the Potency was “inactive”. With `CN(C/C=C/c1ccccc1)Cc1cccc2ccccc12` the Potency was “inactive”. In the case of `C=C(CC)C(=O)c1ccc(OCC(=O)O)c(Cl)c1Cl`, the Potency was “inactive”.
